Where “and” joins values, the source holds several entries; their conditions need not be identical. Equal values may be shown once. Inconclusive results are not listed. Calls of active or inactive are those of the source. Calls come from the whole dose curve.
Potency is the fitted concentration of half-maximal effect.

This assay in a line: qHTS assay for small molecule agonists of the antioxidant response element (ARE) signaling pathway - cell viability counter screen (AID 743203). Note: nearly all actives have a fitted effect of over 55% in size. The settings on record: ARE-bla HepG2 viability, CellTiter-Glo luminescence, 16 h; series mostly up to 73.3 µM. The gist of the method: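 Following 16 hrs of compound treatment at 37C, HepG2 cells with an ARE-controlled beta-lactamase gene were lysed with CellTiter-Glo. Luminescence was read after 30 min at room temperature.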
Regarding `O=C1CCCc2c1cc1ccc3cccc4ccc2c1c34`, the Potency result was “inactive”.

For `NC(=O)CC[C@@H]1NC(=O)[C@H](Cc2ccccc2)NC(=O)[C@H](Cc2ccc(O)cc2)NC(=O)CCSSC[C@@H](C(=O)N2CCC[C@H]2C(=O)N[C@@H](CCCN=C(N)N)C(=O)NCC(N)=O)NC(=O)[C@H](CC(N)=O)NC1=O`, the Potency result was “inactive”.

`C=CC(=O)OCCn1c(=O)n(CCOC(=O)C=C)c(=O)n(CCOC(=O)C=C)c1=O`: the Potency is 54.5 µM (active).

Regarding `CCCCCCCCCCCC(=O)NCCCN(C)C`, the Potency was 43.3 µM (active).

On to `CCCCCCCC[P+](CCCCCCCC)(CCCCCCCC)CCCCCCCC`, for which the Potency is 10.8 µM (active).

Turning to `CCCC(c1cc(C(C)(C)C)c(O)cc1C)c1cc(C(C)(C)C)c(O)cc1C`, the Potency was 17.4 µM (active).

Consider `CC/C(=C(\c1ccc(O)cc1)c1ccc(OCCN(C)C)cc1)c1ccccc1`, for which the Potency is 15.4 µM (active).

For the compound `C[C@@H](NCCCc1cccc(C(F)(F)F)c1)c1cccc2ccccc12`, the Potency was 29.8 µM (active).

Regarding `Oc1cccc(-c2c3nc(c(-c4cccc(O)c4)c4ccc([nH]4)c(-c4cccc(O)c4)c4nc(c(-c5cccc(O)c5)c5ccc2[nH]5)CC4)C=C3)c1`, the Potency result was “inactive”.

In the case of `CC(C)(C)C(=O)OCOC(=O)[C@@H]1N2C(=O)[C@@H](NC(=O)[C@H](N)c3ccccc3)[C@H]2SC1(C)C`, the Potency entry is “inactive”.

For `CCCCC(CC)CN=C(N)NC(N)=NCCCCCCN=C(N)NC(N)=NCC(CC)CCCC` (stereo unspecified), the Potency was 9.44 µM (active).

Regarding `Clc1ccc2cc3ccccc3cc2c1`, the Potency result is “inactive”.

On to `CN(C)c1ccc(C2(c3ccc(N(C)C)cc3)OC(=O)c3cc(N(C)C)ccc32)cc1`, for which the Potency result was “inactive”.

Turning to `CC(=O)N1CCN(c2ccc(OC[C@H]3CO[C@](Cn4ccnc4)(c4ccc(Cl)cc4Cl)O3)cc2)CC1`, the Potency was 61.1 µM (active).

Consider `Cc1[nH]cnc1C[C@H]1CCc2c(C)c3ccccc3n2C1=O`, for which the Potency was 53.1 µM (active).

Consider `C=CC(=O)OCC(CO)(COCC(COC(=O)C=C)(COC(=O)C=C)COC(=O)C=C)COC(=O)C=C`, for which the Potency was 8.53 µM (active).

For the compound `NNc1nc(-c2ccc(N)cc2)cs1`, the Potency entry is “inactive”.

With `CC(C)c1ccc2c(c1)CC[C@H]1[C@](C)(CN)CCC[C@]21C`, the Potency is 6.86 µM (active).

Take `[Cl][Bi]([Cl])([c]1ccccc1)([c]1ccccc1)[c]1ccccc1`: the Potency was 5.42 µM (active).

Take `Cc1cc(CCN2CCN(c3nsc4ccccc34)CC2)cc2c1NC(=O)CC2(C)C`: the Potency was 21.7 µM (active).

On to `O=C(Nc1cccc(Cl)c1)OCC#CCCl`, for which the Potency was 54.5 µM (active).

For `Oc1cc2ccccc2c2ccccc12`, the Potency is 9.69 µM (active).

On to `C=CC(=O)OCC(CO)(COC(=O)C=C)COC(=O)C=C`, for which the Potency was 61.3 µM (active) and 30.6 µM (active).

In the case of `C[n+]1cc2c3c(ccc2c2ccc4cc5c(cc4c21)OCO5)OCO3`, the Potency was 0.92 µM (active).

Take `CCN(Cc1cccnc1)C(=O)c1cccc(Cl)c1[C@]1(C)C(=O)N(Cc2ccc(OC)cc2OC)c2ccc(Cl)cc21`: the Potency was 5.09 µM (active).

As to `CS(=O)(=O)CCNCc1ccc(-c2ccc3ncnc(Nc4ccc(OCc5cccc(F)c5)c(Cl)c4)c3c2)o1`, the Potency is 26.6 µM (active).

On to `CN(C)C(=O)C1(N2CCCCC2)CCN(CC[C@@]2(c3ccc(Cl)c(Cl)c3)CN(C(=O)c3ccccc3)CCO2)CC1`, for which the Potency is 20.3 µM (active).

Regarding `CCCCCCCCCCCCc1ccc(O)cc1`, the Potency was 54.5 µM (active).

Turning to `CCCCCCCCOc1ccccc1C(=O)Nc1ccc(C(=O)OCC[N+](C)(CC)CC)cc1`, the Potency was 29.8 µM (active).

Regarding `CC(C)(C)C(=O)OCOC(=O)C1N2C(=O)CC2S(=O)(=O)C1(C)C` (stereo unspecified), the Potency entry is “inactive”.

Take `O=S1(=O)CC(Cl)(Cl)C(Cl)(Cl)C1`: the Potency is 4.33 µM (active).

The values are drawn from PubChem BioAssay (Tox21).
